Measurements reported in PubChem BioAssay (NCATS).
Where “and” joins values, the source holds several entries; their conditions need not be identical. Identical values can stand only once. Records with an inconclusive call do not appear. Values without a mark were called inactive. Calls of active or inactive are those of the source. The call rests on the fitted dose curve; in most records, active means well fitted cell-killing curve with a large enough effect; inconclusive means small, poorly fitted or top-dose-only effect, or effect the other way; inactive means no such curve, though single readings can be large or run the other way.

Tests used:
[1] = Viability qHTS for spleen associated tyrosine kinase inhibitor (SYKi) naive MV4-11 cells (AID 1963823); details: MV4-11 AML viability, CellTiter-Glo luminescence, 72 h; series mostly up to 45 µM; further: nearly all actives have a fitted effect of over 40% in size
Method in brief: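 SYKi-naive MV4-11 AML cells, 500 per well, were exposed to library compounds for 72 hr at 37 C, 5% CO2. Viability was then read by CellTiter-Glo luminescence after 10 min at room temperature.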

[2] = Viability qHTS for spleen associated tyrosine kinase inhibitor (SYKi) drug resistant MV4-11 cells (AID 1963824); details: SYKi-resistant MV4-11 viability, CellTiter-Glo, 72 h; series mostly up to 45 µM; further: nearly all actives have a fitted effect of over 35% in size
Method in brief: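 CellTiter-Glo luminescence, read 10 min after reagent addition, reports viability after a 72 hr compound exposure. Cells are an MV4-11 line made resistant to SYK inhibition, seeded at 500 per well onto compound-containing plates.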
Potency means the concentration at half of the fitted maximal effect.

Row | SMILES | Potency [1] | Potency [2] | viability (% of control) [1] | viability, % of control [2]
1 | NCc1ccc(Nc2ncc(F)c(Nc3ccccc3)n2)cc1 | 0.651 µM (active) | 1.46 µM (active) | – | –
2 | CC(=O)OC[C@@]12[C@H](O)C[C@]3(C)C(=CCC4[C@@]5(C)CC[C@H](O[C@@H]6O[C@H](C(=O)O)[C@@H](O[C@@H]7O[C@H](CO)[C@@H](O)[C@H](O)[C@H]7O)[C@H](O)[C@H]6O[C@@H]6O[C@H](CO)[C@@H](O)[C@H](O)[C@H]6O)[C@](C)(CO)C5CC[C@]43C)[C@@H]1CC(C)(C)[C@@H](OC(C)=O)[C@@H]2O (stereo partly drawn) | – | – | 96.3% [at 9.25 µM] | 95.8% [at 9.25 µM]
3 | O=C(c1c2ccccc2cc2ccccc12)N1CCC(N2CCC[C@@H](C(=O)N3CCOCC3)C2)CC1 | inactive | 16.4 µM (active) | – | –
4 | CC/C=C\CCO[C@@H]1O[C@H](CO[C@@H]2OC[C@H](O)[C@H](O)[C@H]2O)[C@@H](O)[C@H](O)[C@H]1O | inactive | inactive | – | –
5 | CC(=O)N[C@@H](CCCCN)C(=O)N(C)[C@@H](CC(C)C)C(=O)N[C@H](C(=O)N(C)[C@@H](Cc1ccccc1)C(=O)N[C@H](Cc1ccccc1)C(N)=O)C(C)C | – | – | 93.5% [at 4.97 µM] | 103% [at 4.97 µM]
6 | CCCCCCc1cccc(NC(=O)[C@H](N)CCP(=O)(O)O)c1 | – | – | 90.5% [at 9.25 µM] | 99.2% [at 9.25 µM]
7 | NC(=O)C1=C(O)[C@@]2(O)C(=O)C3=C(O)c4c(O)cccc4C[C@H]3C[C@H]2CC1=O | 3.32 µM (active) | 2.63 µM (active) | – | –
8 | COc1cc(CO)ccc1O[C@@H]1O[C@H](CO)[C@@H](O)[C@H](O)[C@H]1O | inactive | inactive | – | –
9 | C/C1=C\CC(C)(C)/C=C/C/C(C(=O)O)=C/CC1 | 23.1 µM (active) | 23.1 µM (active) | – | –
10 | O=c1cc(-c2ccc(O)cc2)oc2cc(OC3OC(CO)C(O)C(O)C3O)c(C3OC(CO)C(O)C(O)C3O)c(O)c12 (stereo not drawn) | inactive | inactive | – | –
11 | CC(=O)NCCc1c[nH]c2ccc(O)cc12 | inactive | inactive | – | –
12 | C/C=C/c1ccc(O[C@@H]2O[C@H](CO)[C@@H](O)[C@H](O)[C@H]2O)c(OC)c1 | inactive | inactive | – | –
13 | C=C1C(=O)O[C@@H]2[C@H]1CC[C@H](C)[C@]1(CCC(=O)O1)C2(C)O (stereo partly drawn) | 16.4 µM (active) | 6.51 µM (active) | – | –
14 | Cc1cc(N(C)C)ccc1-c1nc2ccc(-c3nc4ccc(N5CCN(C)CC5)cc4[nH]3)cc2[nH]1 | 0.411 µM (active) | 0.184 µM (active) | – | –
15 | COc1cc(C2c3cc4c(c(O)c3CC(CO)C2C(=O)O)OCO4)cc(OC)c1O (stereo not drawn) | 2.52 µM (active) | 2 µM (active) | – | –
16 | CC1=C2[C@@H]([C@H](C)CC[C@H]2/C=C(\C)C(=O)O)[C@H](O)C1 | inactive | inactive | – | –
17 | C=C1C(=O)O[C@@H]2C3=C(C)CCC[C@]3(C)CC[C@@]12O | 1.64 µM (active) | 0.731 µM (active) | – | –
18 | O=C(O)C[C@H]1CCC(=O)[C@@H]1C/C=C\CCOC1OC(CO)C(O)C(O)C1O (stereo partly drawn) | inactive | inactive | – | –
19 | CC1(C)CC[C@]2(C(=O)O[C@@H]3O[C@H](CO)[C@@H](O)[C@H](O)[C@H]3O)CC[C@]3(C)C(=CCC4[C@@]5(C)C[C@@H](O)[C@H](O)C(CO)(CO)C5CC[C@]43C)C2[C@@H]1O (stereo partly drawn) | inactive | inactive | – | –
20 | COc1c(O)cc2c(c1O)C(=O)O[C@H](C)[C@H]2O | inactive | inactive | – | –
21 | CC(C)(O)C1CCC(C)(C2CCC3(C)C4CCC5C(C)(C(=O)OC6OC(CO)C(O)C(O)C6O)C(O)CC(O)C56CC46CCC23C)O1 (stereo not drawn) | inactive | inactive | – | –
22 | CC(C)CC(=O)O[C@@H]1OC=C(CO[C@@H]2O[C@H](CO)[C@@H](O)[C@H](O)[C@H]2O)[C@H]2[C@@H]3O[C@H]3[C@@](O)(CO)[C@@H]12 | inactive | inactive | – | –
23 | C=C1C[C@H](O)[C@@H](O)[C@@]2(C)C1[C@@H](O)[C@H]1OC(=O)C3[C@@H](C)[C@@H](O)[C@H](O)C2[C@]31C (stereo partly drawn) | inactive | inactive | – | –
24 | COC(=O)C12C(=O)C(C)=C(O)C1(C)C(C)=CC1C34CCC(OC3=O)C(C)(C)C4CCC12C (stereo not drawn) | inactive | inactive | – | –
25 | COc1ccc(C[C@H](N)C(=O)N[C@@H]2[C@H](O)[C@H](n3cnc4c(N(C)C)ncnc43)O[C@@H]2CO)cc1 | 0.184 µM (active) | 0.184 µM (active) | – | –
26 | C[C@@H]1O[C@@H](O[C@H]2[C@H](OC(=O)[C@]34CCC(C)(C)C[C@H]3C3=CCC5[C@@]6(C)CC[C@H](O[C@@H]7O[C@H](CO[C@@H]8OC[C@H](O)[C@H](O)[C@H]8O)[C@@H](O)[C@H](O)[C@H]7O)C(C)(C)C6CC[C@@]5(C)[C@]3(C)C[C@H]4O)OC[C@@H](O)[C@@H]2O)[C@H](O)[C@H](O)[C@H]1O[C@@H]1OC[C@H](O)[C@H](O[C@@H]2OC[C@@H](O)[C@H](O)[C@H]2O)[C@H]1O (stereo partly drawn) | – | – | 84.1% [at 9.25 µM] | 84.6% [at 9.25 µM]
27 | O=C(/C=C/c1ccc(O)c(O)c1)OCc1ccccc1O[C@@H]1O[C@H](CO)[C@@H](O)[C@H](O)[C@H]1O | inactive | inactive | – | –

Row | SMILES | Potency [1] | Potency [2] | viability (% of control) [1] | viability, % of control [2]
28 | Nc1nc(Cl)nc2c1ncn2[C@@H]1O[C@H](CO)[C@@H](O)[C@@H]1F | 106 nM (active) and 263 nM (active) | 188 nM (active) and 332 nM (active) | – | –
29 | C=CC(=O)Nc1cc(-n2c(=O)ccc3cnc4ccc(-c5ccc(NS(C)(=O)=O)cc5)cc4c32)ccc1C | 1.16 µM (active) | 1.3 µM (active) | – | –
30 | C[C@@H](O)[C@H](N)C(=O)N1CCC[C@H]1C(=O)N1CCC[C@H]1C(=O)N[C@H](C(N)=O)[C@@H](C)O | – | – | 90.2% [at 9.25 µM] | 81.3% [at 9.25 µM]
31 | COc1cc(CCc2ccc(OCC=C(C)C)cc2)cc(OC)c1OC | 14.3 µM (active) | 5.7 µM (active) | – | –
32 | C=C[C@H]1[C@H](O[C@@H]2O[C@H](CO)[C@@H](O)[C@H](O)[C@H]2O)OC=C(C(=O)OC)[C@H]1CC(=O)O | inactive | inactive | – | –
33 | COc1cc2c(cc1-c1c(C)noc1C)ncc1[nH]c(=O)n(C(C)c3ccccn3)c12 (stereo not drawn) | 0.326 µM (active) | 0.366 µM (active) | – | –
34 | O=C1c2c(O[C@@H]3O[C@H](CO)[C@@H](O)[C@H](O)[C@H]3O)cc(O)cc2OC1(O)Cc1ccc(O)cc1 (stereo partly drawn) | 2 µM (active) | 3.17 µM (active) | – | –
35 | COc1ccc(-c2nc(-c3cc(C(F)(F)F)cc(C(F)(F)F)c3)n(Cc3ccc(C(N)=O)cc3)c2-c2ccc(OC)cc2)cc1 | 7.31 µM (active) | 3.66 µM (active) | – | –
36 | OC1COC(OCC2OC(OCCc3ccccc3)C(O)C(O)C2O)C(O)C1O (stereo not drawn) | inactive | inactive | – | –
37 | CCC/C=C/C=C/C1CC(O)C(O)C(=O)C1CO (stereo not drawn) | inactive | inactive | – | –
38 | Cc1cccc(/C=N/Nc2cc(N3CCOCC3)n3nc(-c4ccncc4)cc3n2)c1 | 1.03 µM (active) | 0.291 µM (active) | – | –
39 | O=C(O)C(O[C@@H]1O[C@H](CO[C@@H]2O[C@H](CO)[C@@H](O)[C@H](O)[C@H]2O)[C@@H](O)[C@H](O)[C@H]1O)c1ccccc1 (stereo partly drawn) | inactive | inactive | – | –
40 | Nc1n[nH]c(N)c1N=Nc1ccc(O)cc1 | 9.2 µM (active) | 6.51 µM (active) | – | –
41 | O=C1NC(=O)C(c2cn3c4c(cccc24)CCC3)C1c1c[nH]c2ccccc12 (stereo not drawn) | 0.92 µM (active) | 0.92 µM (active) | – | –
42 | COC(=O)c1cc(OC)cc(OC)c1C(=O)c1c(OC)cc2c(c1O)C1CCCC(C)(O2)O1 (stereo not drawn) | inactive | 7.09 µM (active) | – | –
43 | C=C1C(=O)O[C@@H]2/C=C(/C)[C@@H](OC(C)=O)C/C=C(\C)C[C@@H](OC(=O)/C(=C/CO)CO)[C@@H]12 | 3.99 µM (active) | 3.55 µM (active) | – | –
44 | CCOC(=O)[C@H](CCc1ccccc1)CC1(C(=O)N[C@H]2CCc3ccccc3N(CC(=O)O)C2=O)CCCC1 | 14.6 µM (active) | 14.6 µM (active) | – | –
45 | CN(C)C(CCOc1cccc2ccccc12)c1ccccc1 (stereo not drawn) | 18.4 µM (active) | 14.6 µM (active) | – | –
46 | Cc1ccc(C(=O)OCc2ccc([C@@H](CN)C(=O)Nc3ccc4cnccc4c3)cc2)c(C)c1 | 1.15 µM (active) | 2.29 µM (active) | – | –
47 | COc1c2c(c(C)c3c1C(=O)OC3)O[C@@]1(C)C[C@@H](O)[C@]34O[C@](OC)(CC[C@]3(C)[C@H]1C2)OC4(C)C | inactive | inactive | – | –
48 | CCOC(=O)Nc1cc(-c2ccc(C)c(NS(C)(=O)=O)c2)nn2c(C)nnc12 | 0.651 µM (active) | 0.651 µM (active) | – | –
49 | O=C(O)/C=C/c1ccc(-c2ccc(O)c(C34CC5CC(CC(C5)C3)C4)c2)cc1 | 0.184 µM (active) | 0.103 µM (active) | – | –
50 | CC1(CO)CC(O)C2(C)CCC3(C)C(=CCC4C5(C=O)CCC(OC6OC(C(=O)O)C(O)C(O)C6OC6OC(C(=O)O)C(O)C(O)C6O)C(C)(C)C5CCC43C)C2C1 (stereo not drawn) | – | – | 87.7% [at 9.25 µM] | 98.3% [at 9.25 µM]
51 | CC1OC(OC2C(OC3C(O[C@H]4CC[C@@]5(C)C(CC[C@]6(C)C5C(=O)C=C5C7CC(C)(C)CC(O)[C@]7(C)CC[C@]56C)C4(C)C)OC(C(=O)O)C(O)C3O)OCC(O)C2O)C(O)C(O)C1O (stereo partly drawn) | – | – | 54.7% [at 9.25 µM] | 71.2% [at 9.25 µM]
52 | O=C(Nc1ccc(S(=O)(=O)C(F)(F)F)cc1)C1=CCN(c2ncccc2C(F)(F)F)CC1 | 5.8 µM (active) | 3.66 µM (active) | – | –
53 | C=C(C)C(=O)OC1CC2(C)OC(=CC2=O)C(=C)CC2OC(=O)C(=C)C12 (stereo not drawn) | 0.255 µM (active) | 0.36 µM (active) | – | –
54 | Cc1nc2cc(-c3cc(F)cc(C#N)c3)ccc2s1 | inactive | inactive | – | –
